PubChem BioAssay
Several values for one entry are separate records, joined by “and”; a condition that tells them apart may be missing. Equal values may be shown once. Results filed as inconclusive are left out. Where a structure was tested more than once in an assay, its records may differ in their call. Activity calls are given as the source filed them. Unless noted, the rule behind the calls is not given here.

Key:
[1] = biological target: ATP-dependent translocase ABCB1 (Homo sapiens) (UniProt P08183); experiment: MDR1 (ABCB1) efflux transporter inhibition, cell-based (AID 377; in the data active = fluorescence slope change above about 50%); conditions: MDR1-expressing cells, fluorescent substrate accumulation slope; stronger effect = higher value; concentration not given here
[2] = test system: Neuropilin-2 / VEGF-C interaction (human); experiment: inhibitors of NRP2–VEGF-C binding, biochemical, microplate binding format, z-score (AID 743281); conditions: microplate NRP2/VEGF-C binding assay; stronger effect = lower value
[3] = reducers of polyQ inclusions in PC12 cells, cell-based, NGF-treated PC12, GFPQ80 (AID 1614); conditions: PC12 NGF-treated GFP-polyQ80 inclusion reduction;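 note: lower means fewer inclusions and 0 means no inclusions at all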
[4] = growth inhibition of DIPG glioma cells, dose response, cell-based, SU-DIPG-XIII, MIPE4.0, CellTiter-Glo, qHTS (AID 1347061; cut-off not given, nearly all actives have AC50 up to about 37 µM;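 note: cells exposed to compound for 48 hours before readout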); conditions: SU-DIPG-XIII viability, CellTiter-Glo ATP luminescence
[5] = growth inhibition of DIPG glioma cells, dose response, cell-based, JHH-DIPG-1, MIPE4.0, CellTiter-Glo, qHTS (AID 1347062; cut-off not given, nearly all actives have AC50 up to about 27 µM;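 for AC50: cells exposed to compound for two days before readout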); conditions: JHH-DIPG-1 viability, CellTiter-Glo ATP luminescence
[6] = growth inhibition of DIPG glioma cells, dose response, cell-based, SU-DIPG-IV, MIPE4.0, CellTiter-Glo, qHTS (AID 1347063; cut-off not given, nearly all actives have AC50 up to about 30 µM;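 note: compound exposure lasted 48 hours before the viability readout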); conditions: SU-DIPG-IV viability, CellTiter-Glo ATP luminescence
[7] = SU-DIPG-VI glioma cell viability, MIPE4.0 library, CellTiter-Glo luminescence, qHTS (AID 1347066; cut-off not given, nearly all actives have AC50 up to about 30 µM;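 note: cells exposed to compound for 48 hours before readout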); conditions: CellTiter-Glo ATP luminescence
[8] = growth inhibition of DIPG glioma cells, dose response, cell-based, SU-DIPG-XVII, MIPE5.0, CellTiter-Glo, qHTS (AID 1347060; cut-off not given, nearly all actives have AC50 up to about 26 µM;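 for AC50: cells exposed to compound for 48 hours before viability readout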); conditions: SU-DIPG-XVII viability, CellTiter-Glo ATP luminescence
[9] = growth inhibition of DIPG glioma cells, dose response, cell-based, SU-DIPG-XIII, MIPE5.0, CellTiter-Glo, qHTS (AID 1347064; cut-off not given, nearly all actives have AC50 up to about 23 µM); conditions: SU-DIPG-XIII viability, CellTiter-Glo ATP luminescence
[10] = viability loss in pontine glioma line – cell-based, SU-DIPG-XXV, MIPE5.0, CellTiter-Glo, qHTS, dose response (AID 1347065; cut-off not given, nearly all actives have AC50 up to about 26 µM;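 note: cells exposed to compound for 48 hours before ATP readout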); conditions: CellTiter-Glo ATP luminescence
[11] = JHH-DIPG-1 glioma cell viability, MIPE5.0 library, CellTiter-Glo luminescence, qHTS (AID 1347067; cut-off not given, nearly all actives have AC50 up to about 26 µM;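 note: cells exposed to compound for 48 hours before readout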); conditions: JHH-DIPG-1 glioma viability, CellTiter-Glo ATP luminescence
[12] = SU-DIPG-XXV glioma cell viability, MIPE5.0 library, qHTS (AID 1347068; cut-off not given, nearly all actives have IC50 up to about 30 µM)
[13] = circadian clock period modulators, cell-based, LOPAC library, luminescence reporter (AID 2774); conditions: circadian reporter cells, at 7 µM, actives lie on both sides;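 note: values are relative to mean of DMSO wells on each plate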
[14] = Cy5 fluorescence quenching or enhancement artefacts, artefact control for HCV NS3 helicase inhibitor project, biochemical, LOPAC1280 (AID 687037); conditions: Cy5-DNA-NS3h complex fluorescence interference counterscreen
[15] = phospholipid biosynthesis inhibitors in animal cells, primary screen, cell-based, LOPAC library, screen 4 (AID 1347384); conditions: phospholipid biosynthesis inhibition screen, at 10 µM
[16] = LFS_MB_P medulloblastoma growth inhibition, cell-based, chromothripsis tumors, cisplatin or BGB combos (AID 1671449; in the data active = inhibition above about 80%;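 note: cells exposed for 96 hours; 0% = vehicle DMSO and 100% = killing by high DMSO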); conditions: LFS_MB_P medulloblastoma cells
[17] = HDN33 neuroblastoma growth inhibition, cell-based, chromothripsis tumors, cisplatin or BGB combos (AID 1671450; in the data active = inhibition above about 80%;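 note: cells exposed to compound for four days; 0% = vehicle DMSO and 100% = cell killing by high DMSO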); conditions: HDN33 neuroblastoma cells, stronger effect = higher value
[18] = ICB984 medulloblastoma cell growth inhibition, synergistic combos for chromothripsis tumors, cisplatin or BGB combos (AID 1671451); conditions: ICB984 medulloblastoma cells, drug combinations, stronger effect = higher value;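 note: cells exposed for 96 hours before readout; 0% = vehicle DMSO and 100% = killing by high DMSO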
[19] = HTB85 osteosarcoma cell growth inhibition, synergistic combos for chromothripsis tumors, BGB or cisplatin IC20 combos (AID 1671453; in the data active = inhibition above about 80%;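 note: cells exposed for 96 hours before readout; 0% = vehicle DMSO and 100% = high DMSO killing control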); conditions: HTB85 osteosarcoma cells, drug combinations, stronger effect = higher value

Chain of ATP-dependent translocase ABCB1 (Homo sapiens) (P08183 whole entry, looked up): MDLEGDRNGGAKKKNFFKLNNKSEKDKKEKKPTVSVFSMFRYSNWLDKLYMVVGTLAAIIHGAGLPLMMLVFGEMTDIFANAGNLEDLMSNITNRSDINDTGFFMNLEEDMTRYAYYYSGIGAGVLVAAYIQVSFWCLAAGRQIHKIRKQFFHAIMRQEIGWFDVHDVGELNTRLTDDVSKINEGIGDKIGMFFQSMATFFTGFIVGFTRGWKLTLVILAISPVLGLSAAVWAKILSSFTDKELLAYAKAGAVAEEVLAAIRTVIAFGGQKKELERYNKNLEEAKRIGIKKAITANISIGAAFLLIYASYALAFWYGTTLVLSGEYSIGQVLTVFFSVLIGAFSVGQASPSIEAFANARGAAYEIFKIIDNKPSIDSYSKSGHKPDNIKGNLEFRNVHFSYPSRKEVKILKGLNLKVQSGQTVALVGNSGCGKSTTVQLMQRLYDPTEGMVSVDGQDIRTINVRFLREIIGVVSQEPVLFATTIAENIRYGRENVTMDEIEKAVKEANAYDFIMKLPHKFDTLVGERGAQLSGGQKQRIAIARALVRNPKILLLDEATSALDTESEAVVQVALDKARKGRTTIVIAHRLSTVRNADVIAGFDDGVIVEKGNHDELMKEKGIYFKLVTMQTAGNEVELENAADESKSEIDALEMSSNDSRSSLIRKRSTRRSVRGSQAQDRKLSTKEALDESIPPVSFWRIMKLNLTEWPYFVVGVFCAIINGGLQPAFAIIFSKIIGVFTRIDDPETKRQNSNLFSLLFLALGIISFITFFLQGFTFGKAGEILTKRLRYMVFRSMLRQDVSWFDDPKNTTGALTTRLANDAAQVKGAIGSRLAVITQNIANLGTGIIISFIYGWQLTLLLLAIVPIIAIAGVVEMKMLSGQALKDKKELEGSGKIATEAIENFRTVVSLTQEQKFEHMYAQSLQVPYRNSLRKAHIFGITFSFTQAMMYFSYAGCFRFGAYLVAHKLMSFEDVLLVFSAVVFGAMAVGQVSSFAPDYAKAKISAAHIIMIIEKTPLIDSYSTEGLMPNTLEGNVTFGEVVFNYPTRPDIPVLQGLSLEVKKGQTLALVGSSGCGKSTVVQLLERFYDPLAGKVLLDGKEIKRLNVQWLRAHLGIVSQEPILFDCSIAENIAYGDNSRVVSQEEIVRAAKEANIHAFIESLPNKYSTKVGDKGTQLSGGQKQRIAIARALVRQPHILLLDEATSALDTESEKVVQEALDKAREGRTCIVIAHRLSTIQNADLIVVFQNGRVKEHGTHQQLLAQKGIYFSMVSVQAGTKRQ

CC1=C(C(=O)O)N2C(=O)[C@@H](NC(=O)[C@H](N)c3ccccc3)[C@H]2SC1
fluorescence slope change [1]: 94.6% (active)
outcome [2]: inactive

CN[C@@H]1[C@H](O)[C@H](NC)[C@H]2O[C@@]3(O)C(=O)C[C@@H](C)O[C@H]3O[C@@H]2[C@H]1O
fluorescence slope change [1]: 67% (active)
inclusion score [3]: 1.5
AC50 [4]: 4690 nM (active)
AC50 [5]: 1050 nM (active)
AC50 [6]: 332 nM (active)
AC50 [7]: 1480 nM (active)

Cc1cccc(Nc2ccncc2S(=O)(=O)NC(=O)NC(C)C)c1
z-score [2]: 0.676 (inactive)
outcome [4]: inactive
outcome [5]: inactive
outcome [6]: inactive
outcome [7]: inactive

CC(=O)OCC[N+](C)(C)C
inclusion score [3]: 2

Cc1cccc(Nc2ccccc2C(=O)O)c1C
inclusion score [3]: 1.5

C[C@H]1C[C@@H]2[C@H]([C@@H](O)C[C@@]3(C)[C@H]2CC[C@]3(O)C(=O)CO)[C@@]2(C)C=CC(=O)C=C12
fluorescence slope change [1]: 127% (active)
outcome [8]: inactive
outcome [5]: inactive
outcome [9]: inactive
outcome [10]: inactive
outcome [11]: inactive
outcome [12]: inactive

CC(C)C1CCC(C(=O)N[C@H](Cc2ccccc2)C(=O)O)CC1 (some centres undefined)
z-score [2]: -0.458 (inactive)
outcome [8]: inactive
outcome [4]: inactive
outcome [5]: inactive
outcome [6]: inactive
outcome [9]: inactive
outcome [10]: inactive
outcome [7]: inactive
outcome [11]: inactive
outcome [12]: inactive

CCCN(CCC)S(=O)(=O)c1ccc(C(=O)O)cc1
inclusion score [3]: 2

CC(=O)[C@H]1CC[C@H]2[C@@H]3C[C@H](C)C4=CC(=O)CC[C@]4(C)[C@H]3[C@@H](O)C[C@]12C
fluorescence slope change [1]: 55.7% (active)

CCCSc1ccc2nc(NC(=O)OC)[nH]c2c1
fluorescence slope change [1]: 97.2% (active)

Cn1c(=O)c2[nH]cnc2n(C)c1=O
fluorescence slope change [1]: 7.6% (inactive) and 62.3% (active)
inclusion score [3]: 1.5
period change [13]: 0.14 h (inactive)
fluorescence ratio (interference) [14]: 0.9 (inactive)
outcome [8]: inactive
outcome [4]: inactive
outcome [5]: inactive
outcome [6]: inactive
outcome [9]: inactive
outcome [10]: inactive
outcome [7]: inactive
outcome [11]: inactive
outcome [12]: inactive
outcome [15]: inactive
inhibition ([16]; at 0.5 µM, stronger effect = higher value): 15.2% (inactive) and -21.4% (inactive) and -26.2% (inactive)
inhibition ([16]; measured here: combination with BGB IC20, at 0.005 µM): -5.83% and -14.3% and -19.1%
inhibition ([16]; measured here: combination with BGB IC40, at 0.005 µM): -32.6% and -34.3% and -25.4%
inhibition ([16]; measured here: combination with BGB IC40, at 0.05 µM): -28.1% and -16.1% and -10.3%
inhibition ([16]; measured here: combination with cisplatin, at 0.5 µM, stronger effect = higher value): 57.5% and -49.4% and -30.2%
inhibition ([16]; measured here: combination with cisplatin, at 5 µM, stronger effect = higher value): -12.8% and -12% and -12.6%
inhibition ([17]; BGB combo, at 5 µM): -6.91% and -17% and -18.3%
inhibition ([17]; at 0.5 µM): 1.38% (inactive) and 2.18% (inactive) and -18.5% (inactive)
inhibition ([17]; cisplatin combo, at 5 µM): 14.2% and 15.4% and -46.9%
inhibition ([17]; measured here: with BGB IC20 combination, at 0.5 µM): 4.11% and 8.06% and -21.1%
inhibition ([17]; measured here: with cisplatin IC20 combination, at 0.5 µM): 9.64% and 13.8% and 3.17%
inhibition ([17]; single agent, at 5 µM): -10.4% and -21.4% and -26.1%
inhibition ([18]; BGB IC20 combo, at 0.005 µM): -1.06% and -2.94% and -4.47%
inhibition ([18]; BGB IC40 combo, at 0.005 µM): -42.4% and 6.67% and -13.1%
inhibition ([18]; BGB IC40 combo, at 0.05 µM): -45.5% and -37.4% and -12%
inhibition ([18]; at 0.5 µM): -27.5% (inactive) and -16.4% (inactive) and -30.3% (inactive)
inhibition ([18]; cisplatin combo, at 0.05 µM): -49.6% and -37.4% and -12%
inhibition ([18]; cisplatin combo, at 0.5 µM): -29.5% and -23.4% and -59.1%
inhibition ([18]; cisplatin combo, at 5 µM): -24.5% and 11.4% and -42.2%
inhibition ([18]; measured here: 5 uM single agent, at 5 µM): -5.05% and -45.4% and 1.22%
inhibition ([19]; at 0.5 µM): 4.06% (inactive) and -19.4% (inactive) and 3.27% (inactive)
inhibition ([19]; measured here: with BGB IC20, at 0.5 µM): -3.78% and -35% and -47%
inhibition ([19]; measured here: with BGB IC20, at 5 µM): -9.64% and -9.51% and -34.2%
inhibition ([19]; measured here: with cisplatin IC20, at 0.5 µM): -5.37% and -29.8% and 44.7%
inhibition ([19]; measured here: with cisplatin IC20, at 5 µM): -42.2% and 14.2% and 0.95%
inhibition ([19]; single agent, at 5 µM): 4.95% and 14.1% and 12.1%

CC[C@H](C)C(=O)O[C@H]1C[C@H](O)C=C2C=C[C@H](C)[C@H](CC[C@@H](O)C[C@@H](O)CC(=O)O)[C@H]21
z-score [2]: 0.492 (inactive)
AC50 [8]: 23500 nM (active)
outcome [4]: inactive
outcome [6]: inactive
outcome [9]: inactive
outcome [11]: inactive
outcome [12]: inactive

CCS(=O)(=O)CCn1c([N+](=O)[O-])cnc1C
fluorescence slope change [1]: 11.6% (inactive)
z-score [2]: -0.45 (inactive)

C[C@@H]1O[C@@H](OC[C@H]2O[C@@H](Oc3c(-c4ccc(O)c(O)c4)oc4cc(O)cc(O)c4c3=O)[C@H](O)[C@@H](O)[C@@H]2O)[C@H](O)[C@H](O)[C@H]1O
inclusion score [3]: 2
z-score [2]: 0.702 (inactive)

C[C@H](CCC(=O)O)[C@H]1CC[C@H]2[C@@H]3C(=O)C[C@@H]4CC(=O)CC[C@]4(C)[C@H]3CC(=O)[C@]12C
fluorescence slope change [1]: 97.9% (active)
z-score [2]: -0.00555 (inactive)

c1ccc2c(CC3=NCCN3)cccc2c1
inclusion score [3]: 1.5

CCCCCCCCCCC[C@@H](C[C@@H]1OC(=O)[C@H]1CCCCCC)OC(=O)[C@H](CC(C)C)NC=O
z-score [2]: -1.43 (inactive)

CN(C)c1ccc(O)c2c1C[C@H]1C[C@H]3[C@H](N(C)C)C(=O)C(C(N)=O)=C(O)[C@@]3(O)C(=O)C1=C2O
fluorescence slope change [1]: 103% (active)
inclusion score [3]: 0
outcome [5]: inactive
outcome [7]: inactive
outcome [11]: inactive
outcome [12]: inactive

OCCN1C[C@H](O)[C@@H](O)[C@H](O)[C@H]1CO
z-score [2]: -1.24 (inactive)
outcome [8]: inactive
outcome [4]: inactive
outcome [5]: inactive
outcome [6]: inactive
outcome [10]: inactive
outcome [7]: inactive
outcome [11]: inactive
outcome [12]: inactive

CN(C)CC/C=C1\c2ccccc2COc2ccccc21
fluorescence slope change [1]: 109% (active)
period change [13]: 0.025 h (inactive)
fluorescence ratio (interference) [14]: 1 (inactive)
outcome [15]: inactive
